Screens: PubChem, University of Kansas High Throughput Screening Laboratory
mHTT CaM bind = mutant huntingtin-calmodulin interaction inhibitors – biochemical, AlphaScreen, primary screen; 190,000 tested, 3.6% active; inhibition, % at 15 µM; P42858; AID 1671202, 2021; AlphaScreen His-mHTT/GST-CaM binding, luminescence;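 note: 0% = both proteins with DMSO and 100% = one protein alone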
Pf apPOL inh = Pf-apPOL inhibitors, biochemical, fluorescence; Plasmodium falciparum apicoplast DNA polymerase (apPOL); Recombinant Pf-apPOL, molecular beacon fluorescence, 1.5 h; inhibition, % at 10 µM; 210,000 tested, 0.25% active
Active calls of the source: *; . = no result given; ! = not active in a repeat. An excerpt weighted towards active compounds, which were near 3.6% of everything screened. Cut-off read from the data, not from the text of the source: active = inhibition above about 50%; inactive = the rest.

SMILES	mHTT CaM bind	Pf apPOL inh
COC(CN=CC1=C(O)CC(C)(C)CC1=O)OC	-2.0	-5.1
CCN1C(=O)c2ccccc2Oc2ccc(C(=O)NCC3CCCO3)cc21 (centres undefined)	0.8	-4.7
COC(=O)Nc1nc(CC(=O)NCc2ccccc2Cl)cs1	-0.8	-6.0
Cc1nc2c(oc3nc(-c4ccoc4)c4c(c32)CC(C)(C)OC4)c(-c2ccccc2)c1C(=O)O	74.0*!	-6.7
Cc1cc(=O)n2[nH]cc(C(=O)NCc3ccccc3)c2n1	5.0	-11.0
COc1cc(C2C=C(c3cccc(Br)c3)Nc3ncnn32)cc(OC)c1OC (centres undefined)	100.0*	-8.7
Cc1cccc(C2C=C(c3ccc(Cl)cc3)Nc3ncnn32)c1 (centres undefined)	18.0	0.9
CCc1ccc2nc(N3CCC(C(=O)NC4CC4)CC3)sc2c1	2.0	0.8
COc1ccc(OC)c(C=C2SC(=S)N(C(C)C(=O)O)C2=O)c1 (centres undefined)	15.0	-12.7
O=C(Nc1c2c(nn1-c1ccccc1)CSC2)C1CC1	22.0	-3.5
O=C(O)c1cc(NS(=O)(=O)c2ccc(Cl)cc2)cc(C(=O)O)c1	-2.8	71.4*
CC(C)(C)C(=O)Oc1ccc2c3c(c(=O)oc2c1)CCC3	-1.7	1.5
Cc1onc(-c2ccccc2Cl)c1C(=O)Nc1cccc(-c2cn3cccnc3n2)c1	16.2	-5.6
Cn1cc(-c2noc(C3CCCC3)n2)ccc1=O	-2.6	0.3
O=C1C(=O)N(CN2CCCCCC2)c2ccccc21	77.0*	-3.5
Cc1[nH]c2ccccc2c1C(C[N+](=O)[O-])c1ccc2c(c1)OCO2 (centres undefined)	75.0*	4.1
CCCN(CCC)C(=O)CSc1nc2n[nH]c(C)c2c(=N)n1-c1ccc(OCC)cc1	21.0	-5.1
Cn1c(=O)c2c(nc(Oc3ccc(Cl)cc3)n2Cc2ccccc2)n(C)c1=O	0.0	9.3
CCCC(=O)NC(c1ccccc1OC)c1cc(Cl)c2cccnc2c1O (centres undefined)	51.0*	-11.5
Cc1ccc(CCNS(=O)(=O)c2ccc3[nH]c4c(c3c2)CCCC4)cc1	84.6*	0.2
Cc1cc2n(c1)CCn1c(C)ccc1-2	92.9*	41.9
CCOc1ccc2nc(C)cc(Nc3ccc(C)c(Cl)c3)c2c1	94.8*	-11.6
CCc1nnc(NC(=O)CSc2ncccn2)s1	-4.8	-0.4
CC1=NN(c2ccc(Cl)cc2)C(=O)C1	68.4*	-2.0
CCN(CC)S(=O)(=O)c1ccc(Cl)c(C(=O)Nc2ccc(OC)cc2)c1	-5.5	-4.8
SMILES	mHTT CaM bind	Pf apPOL inh
CC[C@H]1C(c2cccc(Cl)c2)=NN(c2ccccc2)[C@@H]1CO	75.4*	-0.5
O=C(CSc1n[nH]c(=O)n1C1Cc2ccccc2C1)c1csc2ccccc12	.	-6.2
O=C1Nc2ccc(Cl)cc2/C1=c1\sc2n(c1=O)CN(c1cccc(Br)c1)CN=2	52.0*	-6.2
COc1ccccc1NC(=O)c1cc2c(n1C)CCN(Cc1cccc(C)c1)C2	63.2*	-3.6
Cc1nnsc1C(=O)Nc1ccc(CN2CCS(=O)(=O)CC2)cc1	.	-2.7
Cn1nc(C(=O)NCc2ccc(F)cc2)c2c1CCN(C(=O)c1cccs1)C2	0.2	-11.6
CN(C)CCCN1c2ccccc2Sc2ccc(Cl)cc21	.	9.6
CCN(CCNC(=O)CN1N=C(c2ccc(Cl)cc2)CCC1=O)c1ccccc1	65.0*	-10.0
Cn1c(/C=C/c2ccc([N+](=O)[O-])o2)nc2ccccc2c1=O	2.6	-3.6
OC(COC1=NCNc2cc(Cl)ccc21)c1ccc2c(c1)OCCO2 (centres undefined)	.	-11.8
COc1ccccc1C1CN(C(=O)c2cccs2)CC1C(=O)NC1CC1 (centres undefined)	-0.5	-5.0
Cc1ccccc1NC(=O)c1cnc(-c2ccc(F)cc2)nc1-c1ccncc1	-0.8	-2.5
COc1cc(-c2c(C#N)c(N)nc3sc(C(N)=O)c(N)c23)cc(OC)c1OC	65.0*	-4.6
COc1cc(-c2nc3ccccc3[nH]2)cc(OC)c1OC	7.1	-8.1
CN1CCN(Cc2c(O)ccc3c2OC(=Cc2ccccc2Br)C3=O)CC1	10.0	-0.7
OCCN(CCO)CC(O)COc1ccc(C23CC4CC(CC(C4)C2)C3)cc1 (centres undefined)	14.6	-1.1
O=C(Nc1ccc2nc(-c3ccccn3)c(-c3ccccn3)nc2c1)N1CCSCC1	10.7	-1.2
CC(=O)n1cc(/C=C2\C(=O)NN(c3ccccc3)C2=O)c(-c2ccc(F)cc2)n1	54.0*	-2.5
O=C(O)CC1Nc2ccccc2NC1=O (centres undefined)	3.9	1.6
CC(=O)OC(COS(C)(=O)=O)C1OC2OC(C)(C)OC2C1OC(C)=O (centres undefined)	-1.5	1.3
Cn1c(C2CCN(C(=O)c3ccc(F)cc3)C2)nc2cccnc21 (centres undefined)	0.2	-2.1
Cc1ccc(CN2C(=O)Cn3cccc3C2C(=O)NC2CCCCC2)cc1 (centres undefined)	-7.1	8.0
Cc1cc(N2CCN(C)CC2)nc2ccc(NC(=O)/C=C/c3cccs3)cc12	76.0*	-0.3
